About 79,000 compounds went through this panel and 15% of them were active in at least one assay; those are over-represented in the sample as a whole. A number with no mark means an inactive call. Active and inactive are the calls of the source. Cut-off read from the data, not from the text of the source: active = growth inhibition above about 70%; inactive = the rest.
Columns and labels:
[1] = NCI Yeast Anticancer Drug Screen. Data for the rad50 strain (AID 155);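 note: 0% = growth of vehicle-only cultures of the same strain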; conditions: S. cerevisiae rad50 strain growth inhibition, stronger effect = higher value
Procedure, shortened: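 Growth of the mutant yeast was measured after compound exposure and referenced to vehicle-treated cultures.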

[2] = NCI Yeast Anticancer Drug Screen. Data for the mec2-1 strain (AID 157); conditions: S. cerevisiae mec2-1 strain, stronger effect = higher value
Procedure, shortened: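 Yeast mec2-1 mutant treated with compound. Readout: growth inhibition vs vehicle controls.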

[3] = NCI Yeast Anticancer Drug Screen. Data for the sgs1 mgt1 strain (AID 161);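 note: 0% = growth of cultures given vehicle only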; conditions: S. cerevisiae sgs1 mgt1 strain, stronger effect = higher value
Procedure, shortened: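 Read-out: growth inhibition vs vehicle controls. Cells: mutant yeast strain deficient in DNA damage repair.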

[4] = NCI Yeast Anticancer Drug Screen. Data for the bub3 strain (AID 167); conditions: S. cerevisiae bub3 mutant strain, stronger effect = higher value
Procedure, shortened: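 Whole-cell yeast assay. The mutant strain was incubated with compounds, and growth inhibition was determined by comparison with vehicle-treated cells.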

[5] = NCI Yeast Anticancer Drug Screen. Data for the mlh1 rad18 strain (AID 175); conditions: S. cerevisiae mlh1 rad18 strain growth inhibition, stronger effect = higher value
Procedure, shortened: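 Yeast w/ defined DNA-repair lesions; compound exposure; growth vs vehicle controls → % inhibition.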

[6] = NCI Yeast Anticancer Drug Screen. Data for the cln2 rad14 strain (AID 165);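 note: 0% = growth equal to vehicle treated cultures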; conditions: S. cerevisiae cln2 rad14 strain, stronger effect = higher value
Procedure, shortened: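 cln2 rad14 yeast strain; compound exposure; growth inhibition read vs vehicle controls.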

[7] = at 5.0 µM (retest, dose inferred, filed as 0.5)
[8] = at 50.0 µM (retest, dose inferred, filed as 5.0)

| Compound | growth inhibition [1, 7] [%] | growth inhibition [1, 8] | growth inhibition ([1]; at 50.0 µM) | growth inhibition [2, 7] [%] | growth inhibition [2, 8] | growth inhibition ([2]; at 50.0 µM) | growth inhibition [3, 7] [%] | growth inhibition [3, 8] | growth inhibition ([3]; at 50.0 µM) | growth inhibition [4, 7] [%] | growth inhibition [4, 8] | growth inhibition ([4]; at 50.0 µM) | growth inhibition [5, 7] [%] | growth inhibition [5, 8] | growth inhibition ([5]; at 50.0 µM) | growth inhibition [6, 7] | growth inhibition [6, 8] | growth inhibition ([6]; at 50.0 µM) |
| --- | --- | --- | --- | --- | --- | --- | --- | --- | --- | --- | --- | --- | --- | --- | --- | --- | --- | --- |
| COC1/C=C\OC2(C)Oc3c(C)c(O)c4c(c3C2=O)C2=NC(C)(C)N(c3ccccc3)C2=C(NC(=O)/C(C)=C\C=C\C(C)C(O)C(C)C(O)C(C)C(OC(C)=O)C1C)C4=O (configuration not stated) | -2 | 78% (active) | 24.9% | -2 | 95% (active) | 53.5% | -2 | 85% (active) | 72.8% (active) | -7 | 69% | 27.9% | -2 | 86% (active) | 51.9% | – | – | – |
| C/C(=N\Nc1ccccn1)c1ccccn1 | – | – | – | 61 | 99% (active) | 98.7% (active) | 57 | 98% (active) | 99% (active) | 53 | 98% (active) | 49.9% | 60 | 98% (active) | 98.5% (active) | 56% | 99% (active) | 97.3% (active) |
| CC(C)(C)CC(C)(C)c1ccc(O)c(Cl)c1 | -3 | 93% (active) | 99.1% (active) | – | – | – | -2 | 50% | 91.2% (active) | -4 | 90% (active) | 78.4% (active) | -4 | 95% (active) | 99.5% (active) | -6% | 86% (active) | 49.9% |
| CCCc1nc2ccccc2c(=O)n1/N=C/c1ccccc1O | 4 | -5% | 44.2% | – | – | – | 4 | -1% | 72.4% (active) | -2 | -2% | 82.5% (active) | -2 | 2% | 71% (active) | -4% | -2% | 53.8% |
| Clc1ccccc1/C=C/c1nccc2ccccc12 | 15 | 98% (active) | 94.1% (active) | – | – | – | 18 | 98% (active) | 72.3% (active) | 64 | 99% (active) | 88.5% (active) | 1 | 98% (active) | 94.2% (active) | 15% | 98% (active) | 15.1% |
| Oc1ccc(O)c2c1CC=C(Cl)C2 | 10 | 48% | 52.4% | – | – | – | 13 | 55% | 33% | 26 | 83% (active) | 56.5% | 17 | 75% (active) | 59.8% | -1% | 86% (active) | 24.9% |
| Cc1ccnc(NS(=O)(=O)c2ccc(N=Cc3c4ccccc4nc4cc(Cl)ccc34)cc2)n1 | – | – | – | 32 | 38% | 99.2% (active) | 41 | 23% | 99.4% (active) | 40 | -2% | 58.1% | 24 | 11% | 99.3% (active) | 16% | 1% | 99% (active) |
| COc1cccc2c1C(=O)c1c(O)c3c(c(O)c1C2=O)C[C@@](O)(/C(C)=N/NC(=O)c1ccc(Cl)c(Cl)c1)C[C@@H]3OC1CC(N)C(O)C(C)O1 (some centres not stated) | – | – | – | 25 | 99% (active) | 50.4% | 25 | 99% (active) | 44.6% | 43 | 99% (active) | 98.5% (active) | 33 | 99% (active) | 52.6% | – | – | – |
| NC(=O)C#CC#CC#CCO | – | – | – | 24 | 62% | 94.8% (active) | 18 | 78% (active) | 94% (active) | 38 | 77% (active) | 93.5% (active) | 19 | 67% | 92.7% (active) | 25% | 39% | 91.8% (active) |
| CC[C@@H](C(=O)[C@@H](C)[C@@H](O)[C@H](C)CCc1ccc(C)c(O)c1C(=O)O)[C@H]1O[C@](CC)([C@H]2CC[C@](O)(CC)[C@H](C)O2)C[C@@H]1C | 36 | 97% (active) | 89.7% (active) | – | – | – | 38 | 98% (active) | 91% (active) | 65 | 98% (active) | 88.9% (active) | 35 | 98% (active) | 89.3% (active) | 71% (active) | 99% (active) | 87.8% (active) |
| N#Cc1ccc2nc3ccc(N)cc3nc2c1 | – | – | – | 4 | 76% (active) | 39.1% | -18 | 86% (active) | 20.1% | -13 | 82% (active) | 43.3% | -5 | 96% (active) | 48% | -6% | 82% (active) | 10.6% |
| Nc1ccccc1N=Nc1c(S(=O)(=O)O)cc2cc(S(=O)(=O)O)cc(O)c2c1O | 17 | 23% | -24% | 3 | 5% | -10.9% | -3 | 11% | -27.6% | 17 | 12% | -33.5% | 5 | 7% | -33.9% | – | – | – |
| O=C(Nc1ccccc1)c1ccc([N+](=O)[O-])o1 | 12 | 83% (active) | 96.3% (active) | – | – | – | 9 | 82% (active) | 98.6% (active) | 2 | 79% (active) | 91.4% (active) | 24 | 91% (active) | 98.5% (active) | -2% | 31% | 80.2% (active) |
